This is a sample that favours compounds with a hit; in the whole collection about 11% have one here.
Pf growth 96h = P. falciparum growth inhibition at 96 hour, primary screen for plastid delayed-death inhibitors | 320,000 compounds, 6.9% hits | Potency, µM (series often up to 28.7 µM), for inactives: at the highest dose activity change, negative = inhibition, most hits filed as inhibitors | P. falciparum luciferase reporter growth, 96 h
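Cell-based qHTS: luciferase-tagged P. falciparum in erythrocytes (2% hematocrit, 0.05% parasitemia final) incubated with compounds for 96 hours, 37 C, 5% CO2; luciferase detection reagent then added and luminescence measured.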
Pf growth 48h = inhibits P. falciparum growth in the first generation, 48 h. 310,000 compounds, 5.9% hits. Potency, µM (top dose mostly 28.7 µM), inactives show at the top dose activity change, negative = inhibition, actives largely listed as inhibitors. AID 504832. P. falciparum luciferase growth in erythrocytes, 48 h
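Growth was read as firefly luciferase luminescence after a 48 h, 37 C, 5% CO2 exposure of compounds to reporter-bearing P. falciparum cultures (0.1% parasitemia, 2% hematocrit final) in Albumax-supplemented RPMI 1640.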
AMA1 RON2 block = AMA1-RON2 (P. falciparum) interaction inhibition. AlphaScreen AMA1-biotinylated RON2 peptide binding. Potency, µM (doses to about 58.2 µM), inactives show top-dose activity change, negative = inhibition, most hits filed as inhibitors. 360,000 compounds, 0.2% hits. AID 720542;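 also: 0% = vehicle wells and -100% = peptide control; nearly all actives have a fitted effect of over 45% in size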
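AMA1 (3D7) with his tag at 25 nM final met compounds first, then biotinylated RON2 peptide at 25 nM; detection used donor plus acceptor beads, 10 µg/mL apiece, read by AlphaScreen after 30 min at room temperature.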
AmpC no deterg = blocks E. coli AmpC beta-lactamase in detergent-free assay. AID 485341. Potency, µM (top dose mostly 57.1 µM), inactives show at the highest dose activity change, negative = inhibition, hits mostly inhibitors. 330,000 compounds, 0.52% hits. AmpC nitrocefin hydrolysis, absorbance 480 nm, 0.0001% Triton. P00811;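 also: plate controls were no compound for no effect and no enzyme for full effect; nearly all actives have a fitted effect of over 20% in size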
Target sequence (P00811 whole entry, looked up): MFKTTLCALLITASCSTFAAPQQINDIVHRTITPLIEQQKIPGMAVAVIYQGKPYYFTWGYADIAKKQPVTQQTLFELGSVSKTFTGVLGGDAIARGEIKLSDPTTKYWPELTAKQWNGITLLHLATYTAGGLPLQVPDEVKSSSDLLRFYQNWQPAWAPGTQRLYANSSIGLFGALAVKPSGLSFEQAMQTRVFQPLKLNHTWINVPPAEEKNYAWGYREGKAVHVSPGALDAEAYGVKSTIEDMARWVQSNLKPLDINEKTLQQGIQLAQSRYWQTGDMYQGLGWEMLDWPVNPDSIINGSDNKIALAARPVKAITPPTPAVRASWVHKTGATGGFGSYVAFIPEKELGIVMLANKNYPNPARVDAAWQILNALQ
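AmpC (5.3 nM in the dispensed reagent) in 20 mM phosphate pH 7.0 with 0.01% (detergent screen) or 0.0001% Triton X-100 was preincubated with compounds for 15 min at room temperature. Nitrocefin was then added from an 800 uM solution, and hydrolysis was followed at 480 nm.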
AmpC inh detg = blocks E. coli AmpC beta-lactamase in detergent assay. AmpC hydrolysis of nitrocefin, absorbance 480 nm, 0.01% Triton. Potency, µM (series often up to 114 µM), for inactives: at the top dose activity change, negative = inhibition, actives largely listed as inhibitors. 370,000 compounds, 0.041% hits;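 also: 0% = no-compound wells and -100% = no-enzyme wells; nearly all actives have a fitted effect of over 25% in size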
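AmpC (5.3 nM in the dispensed reagent) in 20 mM phosphate pH 7.0 with 0.01% (detergent screen) or 0.0001% Triton X-100 was preincubated with compounds for 15 min at room temperature. Nitrocefin was then added from an 800 uM solution, and hydrolysis was followed at 480 nm.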
HCV inhibitor = HCV inhibition; Huh7.5.1 HCVcc-Cre infection, luciferase reporter, 44 h; Potency, µM (series often up to 41.8 µM), for inactives: top-dose activity change, negative = inhibition, hits mostly inhibitors; 340,000 compounds, 3.4% hits; AID 651820
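Cells seeded at 1,000/well and cultured 4 h, then compounds added followed by HCVcc-Cre virus (~0.5 moi). After 44 h further culture, luciferase substrate was added, plates held 15 min at room temperature, and luminescence read for 15 sec.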
Numbers without * were called inactive; ? = inconclusive; . = no result given; ! = not active in a repeat. Calls follow the shape of the dose curve; as a rule, active = well fitted curve in the direction sought with a large enough effect; inconclusive = small, poorly fitted or top-dose-only effect, or another doubt; inactive = no such curve, though single readings can be large; an effect the other way counts as inactive or inconclusive. Unless noted, % is scaled to controls: 0 for no effect and ±100 for the full control effect; potency is read from the fitted curve at half-maximal effect.

SMILES	Pf growth 96h	Pf growth 48h	AMA1 RON2 block	AmpC no deterg	AmpC inh detg	HCV inhibitor
COC(=O)C1=CN(c2cccc(Cl)c2)C=C(C(=O)OC)C1c1cccc(OC)c1	54%	12µM*	36%	-4%	?	?
CCOCCc1nn2c(=O)cc(COC(=O)C3CCCCC3)nc2s1	.	.	.	.	-4%	.
CCOc1ccc(S(=O)(=O)Nc2cc(SCC(=O)O)c(O)c3ccccc23)cc1	1.9µM*	10µM*	?	-56%	?	10µM*
Cc1ccc(-n2c(Cc3ccccc3)nnc2SCc2nc(-c3cccs3)no2)cc1C	.	.	.	.	12%	.
COc1ccc(S(=O)(=O)N2CCC(Oc3ccc(-n4cnnn4)cc3)CC2)cc1OC	.	.	.	.	2%	.
Cc1cnc2c(c1)C(=O)c1ccccc1-2	2%	21%	-3%	-1%	6%	8%
Cc1ccc(C)c(NC(=O)CSc2nnc(NC(=O)Nc3ccccc3)s2)c1	.	.	.	.	1%	.
O=C(CN1CCN(Cc2ccccc2)CC1)Nc1ccc([N+](=O)[O-])cc1C(=O)Nc1ccccc1F	?	10µM*	-17%	-17%	0%	?
O=C(NCc1ccco1)C(c1cccnc1)N(C(=O)Cn1nnc2ccccc21)c1ccccc1 (stereo unspecified)	?	.	1%	15%	?	7%
CC(C)CN(CC(C)C)C(=O)c1cc(S(=O)(=O)N2CCCCC2)c[nH]1	?	?	1%	10%	-6%	2%
CCOC(=O)c1ccc(NC(=O)C(CC)(CC)C(=O)OCC)cc1	.	8.3µM*	-7%	-8%	-4%	8%
CCCCCOC(=O)c1[nH]c2c(c1C)C(=O)CC(c1ccco1)C2 (stereo unspecified)	23%	0.66µM*	-8%	-48%	1%	?
CCN(C(=O)Cn1c(C(=O)OC)cc2sccc21)c1cccc(C)c1	.	.	.	.	19%	.
COc1ccc(-c2cc(C(F)(F)F)nc(S(=O)(=O)CCCC(=O)Nc3ccccc3C(F)(F)F)n2)cc1OC	.	.	.	.	5%	.
COc1ccc(NC(=S)/N=C(\N)Nc2nc(C)c3ccc(C)cc3n2)cc1	-12%	12µM*	95%	-35%	1%	11µM*
CCCCC(=O)NC(c1cccc([N+](=O)[O-])c1)c1c(OC(C)=O)ccc2ccccc12 (stereo unspecified)	46%	0.83µM*	-12%	20%	-2%	?
CCn1c2ccccc2c2cc(C#N)c(N)nc21	.	.	-1%	.	.	13µM*
Cc1ccc(-c2cc(-c3ccccc3)cc(-c3ccccc3)[n+]2-c2ccccc2)cc1	0.33µM*	0.37µM*	1%	13%	0%	6.3µM*
CCCCCCCCCCCCCCCCCC[N+](C)(C)CCC[Si](OC)(OC)OC	-2%	-12%	.	.	.	.
O=C(CSc1nnc(NC(=O)C2CC2)s1)NCc1cccs1	?	5%	2%	-17%	-3%	4%
CCn1c2ccccc2c2nc3cc(OC)c(OC)cc3nc21	3.3µM*	30%	55%	201%	3%	?
CC(C)n1cc(C(=O)c2cc(Br)ccc2O)cc(C#N)c1=O	2.6µM*	.	-2%	-28%	-6%	-15%
CCNc1nc(NCC)n2c(SCC(=O)Nc3ccc(CC)cc3)nnc2n1	?	10µM*	2%	-46%	?	?
COC(=O)C1=C(C)NC(C)=C(C(=O)OC(C)C)C1c1cccc2nonc12 (stereo unspecified)	.	.	-7%	13%	-2%	-25%
O=C(CN1c2ccccc2Sc2ccccc21)NNC(=S)Nc1ccc(Cl)cc1Cl	117%	18%	20%	16µM*	-8%	-18%
COC1CCN(C(=O)c2ccc(OC3CCN(CCc4ccccc4)CC3)cc2)CC1	?	-16%	-5%	29%	2%	-4%

Source: PubChem
